In PubChem BioAssay AID1479144 (National Center for Advancing Translational Sciences (NCATS), 2020):
Inconclusive results are not listed. Entries that show only a call come without a potency. Unmarked numbers belong to inactive results. Active and inactive are the calls of the source. Calls follow the shape of the full dose curve.

assay: Confirmatory qHTS for Vero E6 cytotoxicity: counterscreen for inhibitors of SARS-S pseudo-typed particle cell entry; settings: cell viability; series mostly up to 57.1 µM

Row | SMILES | Potency | activity change, negative = cytotoxicity
1 | O=C1CCc2ccc(OCCCCN3CCN(c4cccc(Cl)c4Cl)CC3)cc2N1 | inactive | 
2 | Cc1nn(C)c2c1C(c1ccccc1F)=NCC(=O)N2C | inactive | 
3 | CN1CCC[C@@H]1CCO[C@](C)(c1ccccc1)c1ccc(Cl)cc1 | inactive | 
4 | CC(=O)OCC1=C(C(=O)O)N2C(=O)[C@@H](NC(=O)Cc3cccs3)[C@H]2SC1 | inactive | 
5 | COc1cc([C@@H]2c3cc4c(cc3C(O[C@@H]3O[C@@H]5CO[C@@H](c6cccs6)OC5[C@H](O)[C@H]3O)C3COC(=O)[C@@H]32)OCO4)cc(OC)c1O (some centres undefined) | 24.1 µM (active) | 
6 | COc1c(OCCCN2CCOCC2)ccc2c3n(c(=NC(=O)c4cnc(N)nc4)nc12)CCN3 |  | -8.49% [at 11.2 µM]
7 | CC(C)(C)NCC(O)COc1ccccc1C1CCCC1 (centres undefined) | inactive | 
8 | CCCCCCNC(=O)n1cc(F)c(=O)[nH]c1=O | inactive | 
9 | CCc1c2c(nc3ccc(OC(=O)N4CCC(N5CCCCC5)CC4)cc13)-c1cc3c(c(=O)n1C2)COC(=O)[C@]3(O)CC | inactive | 
10 | N#CC(c1ccc(Cl)cc1)c1c(Cl)cc(-n2ncc(=O)[nH]c2=O)cc1Cl (centres undefined) | 24.1 µM (active) | 
11 | CC(C)OC(=O)[C@H](C)N[P@](=O)(CO[C@H](C)Cn1cnc2c(N)ncnc21)Oc1ccccc1 | inactive | 
12 | CCN(CC)Cc1cc(Nc2ccnc3cc(Cl)ccc23)ccc1O | inactive | 
13 | CC(C)OC(=O)OCOP(=O)(CO[C@H](C)Cn1cnc2c(N)ncnc21)OCOC(=O)OC(C)C | inactive | 
14 | O=c1[nH]c(=O)n([C@H]2C[C@H](O)[C@@H](CO)O2)cc1C(F)(F)F | inactive | 
